TTR transcr act: activators of transthyretin transcription | SH-SY5Y TTR promoter Gaussia luciferase, luminescence; 100% = recombinant luciferase protein wells | activation, % at 16.7 µM | hit rate 1.3% among 92,000 | AID 1117267;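 active = activation above the mean of all tested compounds plus 3 SD, cut at about 9.5% in these data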;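 also: cells exposed to compounds for one day before reading; 0% = median of all test compound wells on the plate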
HuH7 TTR inh: HuH7 TTR transcription inhibition, counter-screen | shares compounds with TTR transcr act | HuH7 TTR promoter-Gaussia luciferase reporter, luminescence | inhibition, % at 16.7 µM | hit rate 4% among 1,100 | AID 1117279;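 active = average inhibition above the solvent-only control wells' mean plus 3 SD, cut at about 15% in these data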;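 also: 0% = cells with DMSO only and 100% = cells with inhibitor control FD; inhibitors lower well luminescence so higher value means more inhibition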
TTR up confirm: human TTR transcription activation, confirmation | shares compounds with TTR transcr act | SHSY5Y TTR promoter Gaussia luciferase, luminescence; 100% = purified Lucia enzyme wells, no cells | activation, % at 16.7 µM | 1,100 tested, under 10 active;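 active = mean activation above a set limit taken from the earlier primary screen, cut at about 11% in these data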;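 also: 0% = DMSO-treated cells and 100% = recombinant Lucia luciferase without cells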
* hit, by the source's call. The sample as a whole holds a higher share of hits than the screen did.

For C/C(Cl)=C\Cn1c(NCCc2ccccc2)nc2c1c(=O)n(C)c(=O)n2C the results were TTR transcr act 0.
O=C(NC1CCN(Cc2ccccc2)CC1)c1ccccc1OCc1ccccc1 was read as TTR transcr act -3.
Screening CCCCc1c(C)nc(N2CCCC2)[nH]c1=O returned TTR transcr act 4.
COc1ccc(NC(=O)/C(C#N)=C/c2c(C)nn(-c3ccc(F)cc3)c2Cl)cc1OC was read as TTR transcr act -1.
Screening O[C@@H]1CN(CC2CCCCC2)[C@@H](c2ccccc2)C[C@H]1n1cc(C2CC2)nn1 returned TTR transcr act 0.
For CC(=O)c1sc2nc(C)cc(C)c2c1N the results were TTR transcr act 23*, HuH7 TTR inh -3 and TTR up confirm -1.
Screening COc1ccc(/C(N)=N/OC(=O)COc2ccccc2Cl)cc1 returned TTR transcr act 0.
For CNc1ccccc1C(=O)OCC(=O)N1CCN(c2ccc(OC)cc2)CC1 the results were TTR transcr act 0.
`S=c1[nH]nc(-c2cc(-c3ccccc3)n[nH]2)n1/N=C/C=C/c1ccccc1` gave TTR transcr act 4.
C[C@H](NC(=O)[C@H]1N2C(=O)c3ccccc3C2SC1(C)C)C(=O)N1CCC[C@H]1CO (stereo partly specified) was read as TTR transcr act 2.
Screening CCOC(=O)C1=C(CSc2nc(-c3ccncc3)ccc2C#N)OC(N)=C(C#N)C1c1ccc(OC)cc1 (stereo unspecified) returned TTR transcr act 2.
CCC(=O)c1ccc(OCCN2CCOCC2)cc1 was read as TTR transcr act -1.
Screening Cc1ccccc1-c1cc(C(=O)NCc2ccco2)n(CC2CC(c3cccnc3)=NO2)n1 (stereo unspecified) returned TTR transcr act 3.
For CCCCn1nc2cc(C(=O)NCCc3cccs3)ccc2c1OCC the results were TTR transcr act -4.
Screening Cc1ccc(C)c(-n2c(-c3ccc4c(c3)OCO4)n[nH]c2=S)c1 returned TTR transcr act -1.
For COc1ccc(OCc2cc(C(=O)NCCN3CCCc4ccccc43)no2)c(Cl)c1 the results were TTR transcr act -1.
Screening N#Cc1c(-c2ccccc2)cc(-c2ccc3c(c2)OCO3)[nH]c1=O returned TTR transcr act 0.
`COc1cccc(NC(=O)N2CCN(c3nc(-c4cccc(OC)c4)cs3)CC2)c1` gave TTR transcr act -4.
`O=C(c1ccc(Cl)c(Cl)c1)N1CCN(c2ccnc3cc(Cl)ccc23)CC1` gave TTR transcr act -3.
For COc1ccc(C(CNC(=O)c2ccco2)N2CCCCC2)cc1 (stereo unspecified) the results were TTR transcr act 1.
For CC1CCN(CCCNC(=O)c2ccc3c(=O)n(Cc4ccc(Cl)cc4)c(=S)[nH]c3c2)CC1 the results were TTR transcr act -2.
For CC(C)c1ccc(NC2CCCN(C(=O)c3cnc4ccccn4c3=O)C2)cc1 (stereo unspecified) the results were TTR transcr act 0.
`CC1(C)CC(=O)C(=Cc2cn(CCC#N)nc2-c2ccc(Cl)cc2)C(=O)C1` gave TTR transcr act 2.
Screening Cc1ccc(NC(=O)CSCC(=O)N(C)CC(=O)Nc2cccc(F)c2)cc1 returned TTR transcr act -1.
`COc1ccc(/C=N/NC(=O)C(=O)N2CCCCCC2)cc1[N+](=O)[O-]` gave TTR transcr act 0.
`CC1=C(C(=O)N(C(C)C)C(C)C)CC(CC(=O)NCc2cccs2)C(=O)N1Cc1ccc(F)cc1` (stereo unspecified) gave TTR transcr act 1.
CC1(C(=O)NCc2ccccc2)CCC(=O)N1CC(F)(F)F (stereo unspecified) was read as TTR transcr act 2.
For CCOC(=O)c1c(CN2CCCCC2)oc2ccc(OC)cc12 the results were TTR transcr act -1.
`COc1cc(/C=C/C(=O)OCC(=O)NCCC2=CCCCC2)cc(OC)c1OC` gave TTR transcr act 10*, HuH7 TTR inh -14 and TTR up confirm 0.
For COC(=O)C(CC(=O)CNC(=O)c1ccccc1)NC(=O)c1ccccc1 (stereo unspecified) the results were TTR transcr act 1.
For Cn1nc(C(=O)NC2CCC(O)CC2)c2ccccc2c1=O (stereo unspecified) the results were TTR transcr act 0.
CC(C)c1cc(C(C)C)n2nc(N)nc2n1 was read as TTR transcr act 2.
CN1CCN(c2ccc([N+](=O)[O-])cc2C(=O)c2ccccc2)CC1 was read as TTR transcr act -2.
`CCC(CO)Oc1cc(NCc2cc(C)cc(C)c2)c2ncn(C(C)C)c2c1` (stereo unspecified) gave TTR transcr act 11*, HuH7 TTR inh -23 and TTR up confirm -1.
Screening CCN(CC)C(=O)C1=C(C)N(Cc2ccc(OC)cc2)C(=O)C(CC(=O)NCc2cccs2)C1 (stereo unspecified) returned TTR transcr act 23*, HuH7 TTR inh -18 and TTR up confirm 1.
For O=C(Nc1ccc2c(c1)CCC2)Nc1ccccc1Cl the results were TTR transcr act -3.
Screening CC(Oc1cccc2cccnc12)C(=O)N/N=C/c1ccccc1 (stereo unspecified) returned TTR transcr act -2.
Screening CCCCn1cc2c(c1-c1cccc(C)c1)c(=O)n(C)c(=O)n2C returned TTR transcr act -1.
For O=C1c2ccccc2C(=O)N1CCc1nc(-c2ccccn2)no1 the results were TTR transcr act 0.
`CCn1cnc2c(NCc3cccnc3)nc(C#N)nc21` gave TTR transcr act 1.
`CCn1cc(CNC(=O)CC2C(=O)NCCN2CC(c2ccccc2)c2ccccc2)cn1` (stereo unspecified) gave TTR transcr act 2.
C#CCOCCOCCOCCNc1nc(N2CCN(C(=O)[C@H](CC(N)=O)n3cc([C@@H](N)CC(N)=O)nn3)CC2)nc(N2CCN(C(=O)[C@H](CC(N)=O)n3cc([C@@H](N)CC(N)=O)nn3)CC2)n1 was read as TTR transcr act 14*, HuH7 TTR inh -4 and TTR up confirm 0.
`Cc1cccc(NC(=S)Nc2cccc(C)n2)n1` gave TTR transcr act 1.
Screening COc1cc(NS(=O)(=O)c2ccc(NC(=S)NC(C)=O)cc2)nc(OC)n1 returned TTR transcr act 17*, HuH7 TTR inh -20 and TTR up confirm -1.
Screening COc1cc(OC)cc(-c2c(-c3ccsc3)c3cc(Br)ccc3n2C)c1 returned TTR transcr act 0.
Screening O=C(O)C1(C(=O)O)CCC2(CCCCC2)CC1 returned TTR transcr act 10.0*, HuH7 TTR inh -13 and TTR up confirm 1.
Nc1c(C(=O)NCC2CCCO2)c2nc3ccccc3nc2n1-c1ccccc1 (stereo unspecified) was read as TTR transcr act 11*, HuH7 TTR inh -15 and TTR up confirm 0.
`CC(CCCCCCCCC(=O)O)N(CCO)C(=O)OC(C)(C)C` (stereo unspecified) gave TTR transcr act 10*, HuH7 TTR inh -5 and TTR up confirm 0.
`COc1ccc(C(=O)OCC(=O)C(C)(C)C)cc1S(=O)(=O)N(C)CCc1cccnc1` gave TTR transcr act -1.
`Cn1nnnc1SC1CC(=O)N(c2ccccc2)C1=O` (stereo unspecified) gave TTR transcr act 1.
Screening Cc1ccc(NC(=O)c2scc3c2CCCC3)cc1 returned TTR transcr act 22*, HuH7 TTR inh 10 and TTR up confirm -2.
Screening CCC1(C)Cc2ccccc2C(=S)N1 (stereo unspecified) returned TTR transcr act 9.7*, HuH7 TTR inh -5 and TTR up confirm 0.
CCn1cc(/C=C(\NC(=O)c2ccc(OC)cc2)C(=O)N2CCN(C)CC2)c2ccccc21 was read as TTR transcr act 1.

Screening results from PubChem.
